Assays:
[1] = tested on: Staphylococcus aureus MW2 delta-mecA (mecA-); experiment: normalized GFP fluorescence (growth of mecA- strain) (fraction of control range); higher = more growth of mecA- strain; details: compound concentration: 150 uM; cefoxitin: subinhibitory; fluorescent label: GFP
Summary of the method: (§1)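 Pre-induced S. aureus MW2 mecA+ (DsRed) and ΔmecA (GFP) cells were mixed 1:1 in LB with a daily-set subinhibitory cefoxitin dose. They were dispensed at 5 µL/well onto 150 μM compound (1.5% DMSO) in 1536-well plates, single replicate. Growth was 20 h at 37 °C, 90% humidity, unshaken, and DsRed (540/590) and GFP (485/520) were then read. Each channel was scaled per plate between the medians of the single-strain controls. Plates with high No Treatment ratios and rows with DsRed/GFP >10 were excluded.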

[2] = tested on: Staphylococcus aureus MW2 (mecA+); experiment: normalized DsRed fluorescence (growth of mecA+ strain) (fraction of control range); higher = more growth of mecA+ strain; details: compound concentration: 150 uM; cefoxitin: subinhibitory; fluorescent label: DsRed
Summary of the method: as §1

SMILES	normalized GFP fluorescence [1]	normalized DsRed fluorescence [2]
COc1ccc(CCN(C)CCCC(C#N)(c2ccc(OC)c(OC)c2)C(C)C)cc1OC (configuration not stated)	0.734	0.717
N=C(N)NC(=N)NCCc1ccccc1	0.435	0.624
CN(C)CCCN1c2ccccc2CCc2ccccc21	0.0133	1.83
COc1cc2c(Oc3ccc4[nH]c(C)cc4c3F)ncnc2cc1OCCCN1CCCC1 [Cediranib (AZD2171)]	-0.00111	1.4
CC(=O)CC(c1ccccc1)c1c(O)c2ccccc2oc1=O (configuration not stated)	0.718	0.285
NS(=O)(=O)c1cc2c(cc1Cl)NC(C1CC3C=CC1C3)NS2(=O)=O (configuration not stated)	0.463	0.69
